In all, about 16,000 compounds went through this assay and about 4,000 (25%) were called active. Another 26% or so got no clear call; they are omitted. These entries were drawn from the full list. A number with no mark means an inactive call. The call rests on the fitted dose curve; in most records, active means well fitted curve in the direction sought with a large enough effect; inconclusive means small, poorly fitted or top-dose-only effect, or effect the other way; inactive means no such curve, though single readings can be large or run the other way.
Each molecule was assayed against Cytochrome P450 2C9 (Homo sapiens) (UniProt P11712) (assay: Cytochrome panel assay with activity outcomes). Settings: recombinant CYP, pro-luciferin dealkylation, luminescence, p450-cyp2c9; series mostly up to 57.1 µM; activity, negative = inhibition: at the top concentration.
On the % scale 0 is the no-effect control and ±100 the full control effect.

Sequence of Cytochrome P450 2C9 (Homo sapiens) (P11712 whole entry, looked up): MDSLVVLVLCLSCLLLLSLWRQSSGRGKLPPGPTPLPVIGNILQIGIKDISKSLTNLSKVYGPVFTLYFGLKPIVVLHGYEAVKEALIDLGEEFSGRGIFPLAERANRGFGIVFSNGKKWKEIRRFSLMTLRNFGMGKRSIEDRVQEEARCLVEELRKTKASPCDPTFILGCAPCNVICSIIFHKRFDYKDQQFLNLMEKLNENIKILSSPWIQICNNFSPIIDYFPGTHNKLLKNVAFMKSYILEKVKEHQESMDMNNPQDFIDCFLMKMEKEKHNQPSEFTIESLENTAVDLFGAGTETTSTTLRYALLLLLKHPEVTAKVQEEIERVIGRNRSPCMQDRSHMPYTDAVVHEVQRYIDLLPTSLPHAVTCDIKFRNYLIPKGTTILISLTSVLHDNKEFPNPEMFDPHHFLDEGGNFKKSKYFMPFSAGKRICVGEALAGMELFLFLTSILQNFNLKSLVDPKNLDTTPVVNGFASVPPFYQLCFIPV

Compound	AC50	activity, negative = inhibition
CNC(=S)Nc1ccc(Nc2ccccc2)cc1	39.8 µM (active)	–
COc1ccc(-c2nc3cnc(Nc4cccc(OC)c4)nc3n(CCC#N)c2=O)cc1	–	4.66%
CN(Cc1ccco1)c1ncnc2ccc(-c3ccccc3C#N)cc12	–	-18.9% [at 2.29 µM]
Cc1cccc(OCCCC(=O)Nc2ccc(N3CCCCC3)cc2)c1	–	-22.4%
COc1ccccc1-c1nc(Nc2ccncc2)c2ccccc2n1	–	-28.7% [at 2.29 µM]
CS(=O)(=O)N1CCC[C@@]2(CCN(c3ccccn3)C2)C1	–	-12.6%
Cc1ccc(S(=O)(=O)/N=C(/Nc2c(C)n(C)n(-c3ccccc3)c2=O)c2ccc(Cl)cc2)cc1	11.2 µM (active)	–
Cc1cnc(CNc2cc(-c3ccccc3CN(C)C)ncn2)cn1	–	10.9% [at 2.29 µM]
Cc1oc(=O)c(NC(=O)c2ccccc2)cc1C(=O)c1ccccc1	12.6 µM (active)	–
COc1ncc2nc(-c3cccc(C#N)c3)c(=O)n(CCC#N)c2n1	–	-2.35%
CCc1ccc(/C=C\C(=O)N2CCc3ccccc3C2)cc1	22.4 µM (active)	–
CN1CCC2(CC1)C1CN(C)CC=C1C(C#N)=C(N)C2(C#N)C#N (stereo unspecified)	inactive	–
CCNc1ncc2nc(-c3cc(F)cc(F)c3)c(=O)n(CCC#N)c2n1	–	20.9%
Cc1cnc(CNc2nc(-c3cccnc3)nc3ccccc23)cn1	–	16.9% [at 2.29 µM]
Cn1ncc(Cl)c1C(=O)Nc1cccnc1	–	-33.2%
C=C[C@@]1(C)CC(=O)[C@@]2(O)[C@@]3(C)[C@@H](O)CCC(C)(C)[C@@H]3[C@H](OC(=O)CCN(C)C)[C@H](OC(C)=O)[C@@]2(C)O1	0.126 µM (active)	–
O=S(=O)(c1ccccc1)N1CCC2(CCN(Cc3nccs3)CC2)CC1	–	-24.4%
CC(=O)[C@H]1CC[C@H]2[C@@H]3C=CC4=CC(=O)CC[C@@]4(C)[C@H]3CC[C@]12C	–	-25% [at 25.6 µM]
O=C(Nc1cccnc1Cl)C1c2ccccc2Oc2ccccc21	1.12 µM (active)	–
O=C1Nc2ccc(F)cc2C12Nc1ccccc1-c1nnc(SCc3ccccc3F)nc1O2 (stereo unspecified)	2 µM (active)	–
C=CC[C@@H]1C=C[C@@H](O/N=C\C[C@@H]2C=C[C@H](OC(C)=O)[C@H](COC(C)=O)O2)[C@@H](CO)O1	–	-4.4% [at 11.4 µM]

Compound	AC50	activity, negative = inhibition
O=C(c1cc(C(F)(F)F)cc(C(F)(F)F)c1)N1CCC2(CCCN(Cc3nccs3)C2)CC1	–	29.9%
CCOC(=O)c1cnc(-c2ccccc2)nc1Oc1ccccc1	6.31 µM (active)	–
COc1cccc([C@H]2Oc3ccc(OC)cc3/C(=N\OC[C@@H](O)[C@@H]3O[C@@H]4OC(C)(C)O[C@@H]4[C@H]3O)[C@@H]2O)c1	–	-20.5% [at 11.4 µM]
Cc1ccc(S(=O)(=O)Nc2ccccc2C(=O)c2ccc(C)c(C)c2)cc1	–	5.56% [at 11.4 µM]
CSc1cccc(NC(=O)Cn2cccc2)c1	20 µM (active)	–
Cc1cc(Cl)nc2ccc(Cc3ccc4nc(Cl)cc(C)c4c3)cc12	–	0.565% [at 11.4 µM]
C=CC[C@@H]1C=C[C@H](O/N=C(\C)CCN2CCCc3nc(C)c(C)cc32)[C@H](CO)O1	–	3.93% [at 11.4 µM]
CC(C)(C)n1nc2c(c1NC(=O)c1ccc(S(=O)(=O)N3CCCCC3)cc1)CS(=O)C2 (stereo unspecified)	–	-25.8%
Cc1cccc(C)c1NC(=O)C(c1ccc(Cl)cc1Cl)N1CCCCC1 (stereo unspecified)	14.1 µM (active)	–
O=[N+]([O-])c1cc(F)c(N2CCOCC2)cc1N1CCCCC1	7.08 µM (active)	–
COc1ccc(Br)c2c1C[C@H](C(=O)O)CC2	–	-27.4% [at 11.4 µM]
CCOC(=O)C1=C(C)NC2=C(C(=O)C(C(=O)OCC)C(c3ccc(OC)cc3)C2)C1c1ccccn1 (stereo unspecified)	8.91 µM (active)	–
COC(=O)[C@](C)(N)Cc1ccc(O)cc1	–	20%
CO[C@@H]1COC(=O)CC=C[C@@H](C)[C@@H]2C=C[C@H](O)[C@@H](COC(=O)C/C=C\[C@H]1C)O2	–	10.7% [at 11.4 µM]
Cc1c(Cl)c(S(N)(=O)=O)cc(S(N)(=O)=O)c1NC(=O)c1ccc(Cl)cc1	–	-6.54% [at 11.4 µM]
CC1CCC(C(=O)O)([C@H](Br)C(=O)O)CC1 (stereo partly specified)	–	-6.22% [at 11.4 µM]
O=C(NNc1cccc(Cl)n1)Nc1ccccc1Cl	–	2.18%
Cn1cccc1C(=O)N1CCC2(CC1)CN(Cc1cc(C(F)(F)F)cc(C(F)(F)F)c1)C2	15.8 µM (active)	–
C[C@@]1(C(NC(=O)Cc2ccccc2)c2ccc(-c3ccccc3)cc2)C[C@H]1C1CCCCC1 (stereo partly specified)	–	-6.75%
CC(C)(S)[C@H](N)C(=O)O	–	3.44% [at 11.4 µM]
